Measured values as given in the supplement of paper PMC10849652.
About 7,900 targets were measured; listed, in parts, are those with a hit and a random draw of the rest. About 0.6% of all pairs of compound and target were hits.

Legend:
Test in all cases: log2 fold change, soluble protein after heating vs DMSO (PISA); higher = thermal stabilisation; K562 cells, 10 uM, 30 min; active = over 0.2 and 3.5 SD of the protein, either way, in both replicates (recomputed)
[1] = compound: CC[C@@H]1C(=O)N(C)c2cnc(Nc3ccc(C(=O)NC4CCN(C)CC4)cc3OC)nc2N1C1CCCC1
In short: (§1)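 Soluble protein was defined as the supernatant after 21,000xg for 90 min. It came from K562 cells at 2×10^6 cells/mL given 10 μM compound for 30 min, heated in aliquots for 3 min across 48°C-58°C, pooled, and extracted in PBS with 0.5% NP-40 at 4°C, and was quantified by TMTpro 16plex LC-MS/MS with equalised channel sums. Thermal stability against control samples, from duplicates, is reported as log2 fold change.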

volasertib = compound: CC[C@@H]1C(=O)N(C)c2cnc(Nc3ccc(C(=O)N[C@H]4CC[C@H](N5CCN(CC6CC6)CC5)CC4)cc3OC)nc2N1C(C)C [volasertib]
In short: as §1

[2] = compound: CCn1c(C(=O)N(C2CC2)C2CC2)cc2c3c(ncn3C)c(Nc3cc(C)n(C)n3)nc21
In short: as §1

[3] = compound: CCn1cc(-c2ccnc3[nH]c(-c4cccc(CN(C)C)c4)cc23)c(-c2ccc(NC(=O)N(C)C)cc2)n1
In short: as §1

[4] = compound: CN1C2=C(C3=C1C(=O)N(N=C3)CC4=CC(=CC=C4)N)SC(=C2)S(=O)C
In short: as §1

[5] = compound: CN1CCC(CNc2ccc3ncc(-c4cccc(OC(F)(F)F)c4)n3n2)CC1
In short: as §1

[6] = compound: CC[C@H](C)N1C=C(C2=C(C=C(C=C21)C3=CN=C(C=C3)N4CCNCC4)C(=O)NCC5=C(C=C(NC5=O)C)C)C
In short: as §1

epoxomicin = compound: CC[C@H](C)[C@@H](C(=O)N[C@@H]([C@@H](C)O)C(=O)N[C@@H](CC(C)C)C(=O)[C@]1(CO1)C)NC(=O)[C@H]([C@@H](C)CC)N(C)C(=O)C [epoxomicin]
In short: as §1

rosiglitazone = compound: CN(CCOC1=CC=C(C=C1)C[C@H]2C(=O)NC(=O)S2)C3=CC=CC=N3 (racemic) [rosiglitazone]
In short: as §1

[7] = compound: CN(C)CC(=O)Nc1ccc2[nH]c(=O)c3ccccc3c2c1
In short: as §1

Measured: log2 fold change

CWF19L2 (UniProt Q2TBE0)
inactive: [1] -0.051 | volasertib -0.107 | [2] -0.131 | [3] 0.094 | [4] 0.231 | [5] 0.21

ENTPD7 (UniProt Q9NQZ7)
inactive: [1] -0.204 | volasertib -0.233 | [6] 0.08 | epoxomicin 0.032 | [2] 0.032 | rosiglitazone 0.061 | [4] -0.021

DNAAF2 (UniProt Q9NVR5)
Chain of UniProt Q9NVR5 (Q9NVR5 whole entry, looked up): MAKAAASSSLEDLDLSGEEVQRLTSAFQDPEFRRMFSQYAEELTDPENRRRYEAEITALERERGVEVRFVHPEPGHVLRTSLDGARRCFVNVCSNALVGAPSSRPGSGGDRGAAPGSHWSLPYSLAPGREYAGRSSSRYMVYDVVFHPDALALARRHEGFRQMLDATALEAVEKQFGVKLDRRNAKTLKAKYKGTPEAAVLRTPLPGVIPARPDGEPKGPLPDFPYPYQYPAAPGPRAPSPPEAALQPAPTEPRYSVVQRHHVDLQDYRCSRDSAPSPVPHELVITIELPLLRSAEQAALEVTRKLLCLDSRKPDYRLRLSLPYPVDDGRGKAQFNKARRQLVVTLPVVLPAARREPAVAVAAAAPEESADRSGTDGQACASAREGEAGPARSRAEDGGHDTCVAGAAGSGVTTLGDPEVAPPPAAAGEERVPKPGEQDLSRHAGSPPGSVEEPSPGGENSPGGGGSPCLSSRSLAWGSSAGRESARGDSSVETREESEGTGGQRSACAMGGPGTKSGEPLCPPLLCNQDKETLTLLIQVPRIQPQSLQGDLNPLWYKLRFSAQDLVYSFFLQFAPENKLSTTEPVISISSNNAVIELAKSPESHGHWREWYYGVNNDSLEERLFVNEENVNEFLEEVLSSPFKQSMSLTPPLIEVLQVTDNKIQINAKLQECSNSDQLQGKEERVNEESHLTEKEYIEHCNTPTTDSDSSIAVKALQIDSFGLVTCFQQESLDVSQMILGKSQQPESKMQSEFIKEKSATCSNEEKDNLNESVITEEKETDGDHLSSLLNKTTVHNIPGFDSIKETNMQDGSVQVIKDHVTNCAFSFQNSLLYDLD
active: [5] -0.279
inactive: [1] 0.11 | volasertib -0.113 | [6] -0.031 | epoxomicin -0.012 | [2] 0.029 | [3] 0.095 | [7] 0 | rosiglitazone -0.06 | [4] 0.042

CTSV (UniProt O60911)
inactive: [6] -0.054 | epoxomicin -0.007 | [2] 0.033 | [3] 0.084 | [7] 0.012 | rosiglitazone -0.013 | [4] -0.081
active: [1] -0.719 | volasertib -0.993 | [5] -1.29

CUTA isoform 2 (UniProt O60888)
inactive: [1] 0.063 | volasertib -0.057 | [6] -0.033 | epoxomicin 0.125 | [2] 0.03 | [3] -0.109 | [7] 0.175 | rosiglitazone -0.13 | [4] 0.164 | [5] -0.027

EIF4E2 (UniProt O60573)
active: volasertib -0.381
inactive: [1] -0.202 | [6] 0.124 | epoxomicin 0.018 | [2] -0.053 | [7] 0.063 | rosiglitazone 0.035 | [4] -0.034

F2RL3 (UniProt Q96RI0)
inactive: volasertib 0.076 | [2] 0.074 | [7] 0.012 | [4] -0.002

FADS1 (UniProt F5GYH4)
inactive: [7] 0.026 | rosiglitazone 0.238

ELOVL7 (UniProt A1L3X0)
Chain of UniProt A1L3X0 (A1L3X0 whole entry, looked up): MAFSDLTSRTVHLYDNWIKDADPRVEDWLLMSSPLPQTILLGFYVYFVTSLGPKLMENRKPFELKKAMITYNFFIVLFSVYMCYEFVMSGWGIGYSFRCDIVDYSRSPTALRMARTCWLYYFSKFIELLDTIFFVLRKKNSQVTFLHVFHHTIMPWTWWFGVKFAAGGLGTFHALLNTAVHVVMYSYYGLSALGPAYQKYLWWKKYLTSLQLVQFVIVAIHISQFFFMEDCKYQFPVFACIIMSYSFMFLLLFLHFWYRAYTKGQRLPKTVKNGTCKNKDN
inactive: epoxomicin 0.007 | [2] -0.016 | [4] 0.047

DCAF12 (UniProt Q5T6F0)
inactive: [1] -0.132 | [3] -0.141 | [5] 0.197

FAM160A2 isoform 2 (UniProt Q8N612)
inactive: [1] -0.074 | [6] -0.048 | epoxomicin -0.177 | [3] 0.06 | [7] 0.052 | rosiglitazone -0.046 | [4] 0.287 | [5] -0.258

EPHX2 (UniProt E5RI53)
inactive: epoxomicin -0.199 | rosiglitazone -0.248

EGR1 (UniProt P18146)
Chain of UniProt P18146 (P18146 whole entry, looked up): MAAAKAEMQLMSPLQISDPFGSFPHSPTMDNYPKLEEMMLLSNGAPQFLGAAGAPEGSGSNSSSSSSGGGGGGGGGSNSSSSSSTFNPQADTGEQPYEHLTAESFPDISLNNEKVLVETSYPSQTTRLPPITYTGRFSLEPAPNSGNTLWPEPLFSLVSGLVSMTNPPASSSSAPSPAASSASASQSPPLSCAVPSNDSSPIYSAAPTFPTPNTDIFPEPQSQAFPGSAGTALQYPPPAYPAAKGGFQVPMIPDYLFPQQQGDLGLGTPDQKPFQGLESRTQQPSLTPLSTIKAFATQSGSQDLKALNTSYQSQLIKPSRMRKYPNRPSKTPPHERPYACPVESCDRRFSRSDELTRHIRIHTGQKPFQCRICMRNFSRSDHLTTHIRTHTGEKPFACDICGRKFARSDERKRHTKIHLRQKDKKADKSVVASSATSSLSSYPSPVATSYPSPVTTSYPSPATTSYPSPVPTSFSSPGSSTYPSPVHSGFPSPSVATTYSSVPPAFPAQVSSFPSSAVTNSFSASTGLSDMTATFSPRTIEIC
inactive: volasertib 0.085 | [6] 0.158 | epoxomicin 0.489 | [2] 0.113 | [3] 0.228 | [7] -0.241 | rosiglitazone 0.08 | [5] -0.56

FAM135A (UniProt Q9P2D6)
inactive: [6] -0.068 | epoxomicin -0.088 | [2] 0.009 | [7] 0.079

DERPC (UniProt P0CG12)
active: [4] 0.519
inactive: [1] 0.127 | [6] -0.051 | [2] 0 | [3] 0.197 | [7] 0.053 | rosiglitazone 0.04 | [5] 0.025

DOCK8 (UniProt Q8NF50)
inactive: [1] 0.01 | [6] 0.004 | epoxomicin 0.119 | [2] -0.208 | [3] -0.094 | [7] -0.009 | rosiglitazone 0.028 | [4] 0.258 | [5] 0.137

DDX27 (UniProt Q96GQ7)
inactive: [1] -0.033 | [6] 0.1 | epoxomicin -0.184 | [2] -0.084 | [3] 0.116 | [7] -0.009 | [4] 0.162 | [5] 0.241

DDB1 isoform 2 (UniProt Q16531)
Chain of UniProt Q16531 (Q16531 whole entry, looked up): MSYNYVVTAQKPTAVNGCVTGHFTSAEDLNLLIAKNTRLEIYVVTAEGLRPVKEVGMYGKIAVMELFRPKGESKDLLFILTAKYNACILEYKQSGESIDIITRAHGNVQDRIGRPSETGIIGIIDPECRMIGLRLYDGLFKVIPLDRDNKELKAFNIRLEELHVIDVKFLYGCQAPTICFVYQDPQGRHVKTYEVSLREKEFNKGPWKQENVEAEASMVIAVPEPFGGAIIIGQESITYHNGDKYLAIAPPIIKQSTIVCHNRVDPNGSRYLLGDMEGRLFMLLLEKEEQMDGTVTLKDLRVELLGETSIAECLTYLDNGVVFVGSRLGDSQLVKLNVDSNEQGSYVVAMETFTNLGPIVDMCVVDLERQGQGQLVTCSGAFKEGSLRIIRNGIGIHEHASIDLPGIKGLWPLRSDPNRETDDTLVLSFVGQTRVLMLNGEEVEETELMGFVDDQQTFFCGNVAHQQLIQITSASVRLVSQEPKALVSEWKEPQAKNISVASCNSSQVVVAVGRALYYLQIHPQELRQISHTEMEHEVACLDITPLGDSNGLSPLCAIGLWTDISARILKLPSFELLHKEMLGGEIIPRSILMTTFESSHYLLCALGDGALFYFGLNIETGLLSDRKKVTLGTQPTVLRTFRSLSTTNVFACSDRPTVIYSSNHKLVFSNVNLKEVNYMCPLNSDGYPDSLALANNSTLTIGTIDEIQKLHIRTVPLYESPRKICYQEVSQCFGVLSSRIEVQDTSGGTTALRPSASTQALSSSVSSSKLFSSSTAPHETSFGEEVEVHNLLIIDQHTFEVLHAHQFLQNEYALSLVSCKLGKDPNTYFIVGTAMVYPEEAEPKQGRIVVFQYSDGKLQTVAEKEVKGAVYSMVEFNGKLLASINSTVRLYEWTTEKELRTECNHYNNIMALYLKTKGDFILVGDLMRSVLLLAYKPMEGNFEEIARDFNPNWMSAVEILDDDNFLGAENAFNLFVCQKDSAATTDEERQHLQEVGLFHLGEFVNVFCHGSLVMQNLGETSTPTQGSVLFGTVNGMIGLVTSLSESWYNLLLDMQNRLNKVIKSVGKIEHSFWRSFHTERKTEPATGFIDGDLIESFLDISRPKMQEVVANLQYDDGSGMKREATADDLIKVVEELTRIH
inactive: [1] 0.141 | epoxomicin -0.287 | [3] 0.235 | rosiglitazone 0.301 | [5] -0.041

DDX11 (UniProt Q96FC9)
inactive: volasertib -0.084 | [6] 0.128 | epoxomicin 0.099 | [2] -0.018 | [7] 0.098 | rosiglitazone 0.052 | [4] -0.04

EIF4G1 (UniProt Q04637)
Chain of UniProt Q04637 (Q04637 whole entry, looked up): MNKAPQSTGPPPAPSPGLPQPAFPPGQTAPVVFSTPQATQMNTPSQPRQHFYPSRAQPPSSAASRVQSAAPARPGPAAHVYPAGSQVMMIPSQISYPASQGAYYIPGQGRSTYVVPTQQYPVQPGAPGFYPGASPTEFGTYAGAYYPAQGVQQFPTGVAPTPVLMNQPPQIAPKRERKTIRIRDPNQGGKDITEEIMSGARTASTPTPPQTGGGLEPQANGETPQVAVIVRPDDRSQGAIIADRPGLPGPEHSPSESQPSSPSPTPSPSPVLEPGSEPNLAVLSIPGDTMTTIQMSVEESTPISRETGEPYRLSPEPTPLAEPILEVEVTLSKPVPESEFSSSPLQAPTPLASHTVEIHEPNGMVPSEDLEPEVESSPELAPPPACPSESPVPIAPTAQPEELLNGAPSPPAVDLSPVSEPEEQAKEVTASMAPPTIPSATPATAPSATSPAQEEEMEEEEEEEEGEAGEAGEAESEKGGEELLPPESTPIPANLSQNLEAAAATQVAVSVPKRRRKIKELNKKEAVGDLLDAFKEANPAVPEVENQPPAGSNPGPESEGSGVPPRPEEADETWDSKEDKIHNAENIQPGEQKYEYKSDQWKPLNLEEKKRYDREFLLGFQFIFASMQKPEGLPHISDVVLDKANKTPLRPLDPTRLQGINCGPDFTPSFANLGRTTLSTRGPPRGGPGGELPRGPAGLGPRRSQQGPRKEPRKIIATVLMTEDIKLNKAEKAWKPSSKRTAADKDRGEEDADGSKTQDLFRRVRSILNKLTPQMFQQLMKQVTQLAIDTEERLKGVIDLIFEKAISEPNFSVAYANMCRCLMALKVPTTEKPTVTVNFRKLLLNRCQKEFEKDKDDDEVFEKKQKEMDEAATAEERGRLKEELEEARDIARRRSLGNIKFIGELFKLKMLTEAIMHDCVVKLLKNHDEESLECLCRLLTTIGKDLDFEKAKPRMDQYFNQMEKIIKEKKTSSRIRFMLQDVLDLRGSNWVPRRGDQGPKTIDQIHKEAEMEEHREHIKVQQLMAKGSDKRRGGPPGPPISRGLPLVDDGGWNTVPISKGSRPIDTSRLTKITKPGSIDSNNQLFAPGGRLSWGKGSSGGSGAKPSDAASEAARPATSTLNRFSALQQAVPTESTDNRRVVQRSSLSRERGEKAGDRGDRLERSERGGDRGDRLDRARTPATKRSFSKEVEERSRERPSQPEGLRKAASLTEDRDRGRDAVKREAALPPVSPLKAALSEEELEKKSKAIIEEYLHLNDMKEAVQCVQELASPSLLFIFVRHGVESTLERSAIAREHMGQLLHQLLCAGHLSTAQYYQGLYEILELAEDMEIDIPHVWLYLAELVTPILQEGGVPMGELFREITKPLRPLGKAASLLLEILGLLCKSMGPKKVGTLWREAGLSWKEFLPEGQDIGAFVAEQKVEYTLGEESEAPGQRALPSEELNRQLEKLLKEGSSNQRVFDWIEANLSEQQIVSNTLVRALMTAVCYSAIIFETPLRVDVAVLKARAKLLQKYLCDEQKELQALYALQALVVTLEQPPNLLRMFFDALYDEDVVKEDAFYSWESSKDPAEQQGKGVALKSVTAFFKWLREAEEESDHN
active: [5] -0.552
inactive: [3] 0.062 | [7] 0 | [4] 0.224

DLK1 (UniProt P80370)
active: [1] 0.43
inactive: epoxomicin 0.012 | [7] -0.016 | [4] 0.127

EIF2AK1 (UniProt Q9BQI3)
inactive: volasertib -0.142 | epoxomicin 0.13 | [2] 0.001 | [3] 0.034 | [7] -0.121 | rosiglitazone -0.025 | [4] 0.006 | [5] -0.082

EEF1D isoform 3 (UniProt P29692)
inactive: [2] -0.067

EDEM2 (UniProt Q9BV94)
inactive: volasertib -0.159 | [6] -0.035 | epoxomicin -0.006 | [2] 0.033 | [3] -0.087 | [7] -0.001 | rosiglitazone -0.077 | [4] -0.003 | [5] 0.161

CTSS (UniProt P25774)
inactive: [1] -0.027 | [3] 0.126 | [7] -0.021 | [4] 0.051 | [5] -0.034

DNAH10 (UniProt Q8IVF4)
inactive: [1] 0.066 | [6] -0.146 | epoxomicin 0.072 | [2] -0.17 | [3] -0.183 | [7] -0.008 | rosiglitazone 0.031 | [4] 0 | [5] 0.006

EPHB4 (UniProt P54760)
inactive: volasertib -0.302

EHBP1 (UniProt Q8NDI1)
inactive: [1] -0.155 | [3] 0.011 | [5] 0.015

EID1 (UniProt Q9Y6B2)
Chain of UniProt Q9Y6B2 (Q9Y6B2 whole entry, looked up): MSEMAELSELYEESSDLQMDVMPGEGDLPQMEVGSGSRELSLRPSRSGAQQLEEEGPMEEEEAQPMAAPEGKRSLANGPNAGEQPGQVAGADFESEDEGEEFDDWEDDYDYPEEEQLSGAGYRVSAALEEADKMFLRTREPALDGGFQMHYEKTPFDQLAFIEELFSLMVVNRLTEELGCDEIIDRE
active: epoxomicin 0.83
inactive: volasertib 0.053 | [6] 0.172 | [2] 0.05 | [3] -0.104 | [5] -0.317

DNAL1 (UniProt Q4LDG9)
Chain of UniProt Q4LDG9 (Q4LDG9 whole entry, looked up): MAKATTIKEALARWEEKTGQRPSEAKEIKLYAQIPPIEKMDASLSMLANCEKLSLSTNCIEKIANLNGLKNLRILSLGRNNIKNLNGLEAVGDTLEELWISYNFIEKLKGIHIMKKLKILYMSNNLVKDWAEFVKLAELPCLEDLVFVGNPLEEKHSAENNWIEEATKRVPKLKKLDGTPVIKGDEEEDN
inactive: epoxomicin 0.082 | [7] 0.103 | rosiglitazone -0.683 | [4] -0.256

ENTR1 (UniProt Q96C92)
inactive: volasertib 0.167 | [2] -0.03 | [7] -0.107 | [4] 0.183

FAM117B (UniProt Q6P1L5)
inactive: [1] -0.054 | epoxomicin 0.021 | [2] -0.211 | [3] 0.012 | [7] 0.11 | [4] -0.072 | [5] 0.017

DDX46, A0A0C4DG89
inactive: [6] -0.074 | epoxomicin 0.155

DNM2 isoform 4 (UniProt P50570)
inactive: [1] 0.026 | [6] -0.125 | epoxomicin 0.241 | [2] 0.017 | [3] -0.01 | rosiglitazone 0.038 | [4] 0.027 | [5] -0.252

DNAJB1 (UniProt M0R128)
inactive: [7] -0.038 | rosiglitazone 0.223

DCAF4 (UniProt Q8WV16)
inactive: [1] 0.03 | [6] -0.075 | epoxomicin 0.041 | [3] 0.147 | [4] 0.128 | [5] -0.086

EDRF1 (UniProt Q3B7T1)
inactive: [1] 0.046 | epoxomicin 0.009 | [2] -0.089 | [3] -0.046 | rosiglitazone 0.004 | [4] 0.006 | [5] -0.014

DCP2 (UniProt Q8IU60)
inactive: volasertib -0.153 | epoxomicin -0.04 | [7] -0.069 | [4] 0.319

DHRS13 (UniProt Q6UX07)
inactive: [1] 0.157 | [6] 0.139 | [2] -0.135 | [3] -0.077 | [7] 0.225 | [4] 0.143 | [5] 0.098

EZH2 isoform 2 (UniProt Q15910)
inactive: volasertib -0.259 | epoxomicin 0.131 | [2] -0.173 | [7] 0.022 | rosiglitazone 0.243 | [4] 0.155

ERF (UniProt P50548)
inactive: epoxomicin 0.068 | [2] 0.033 | [3] -0.052 | [5] 0.319

EIF3J isoform 2 (UniProt O75822)
Chain of UniProt O75822 (O75822 whole entry, looked up): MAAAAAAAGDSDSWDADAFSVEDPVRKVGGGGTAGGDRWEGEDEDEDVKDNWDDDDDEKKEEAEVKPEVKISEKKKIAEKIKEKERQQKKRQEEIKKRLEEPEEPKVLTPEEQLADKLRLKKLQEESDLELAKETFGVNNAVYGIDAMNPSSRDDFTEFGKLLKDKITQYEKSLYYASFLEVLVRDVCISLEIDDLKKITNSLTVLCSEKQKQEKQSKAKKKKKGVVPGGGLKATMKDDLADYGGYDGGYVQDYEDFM
inactive: volasertib 0.031 | [6] -0.079 | epoxomicin 0.025 | [2] 0.03 | [7] 0.076 | rosiglitazone -0.038 | [4] 0.133

DOP1A (UniProt Q5JWR5)
inactive: epoxomicin 0.069 | [2] -0.067 | [7] 0.121 | rosiglitazone -0.026

DENND1A isoform 6 (UniProt Q8TEH3)
active: volasertib -0.856
inactive: [7] 0.112 | rosiglitazone -0.041

DHPS (UniProt M0R1T2)
inactive: rosiglitazone -0.057

ELMO1 (UniProt Q92556)
inactive: [6] -0.089 | epoxomicin -0.109 | [2] 0.046 | [7] 0.031 | rosiglitazone 0.076 | [4] -0.078
